Measurements reported in PubChem BioAssay (NCI).
Values joined by “and” are separate entries in the source; they are usually repeats but may differ in a detail not shown here. Equal values may be shown once. This is part of a sample that, as a whole, favours compounds with a hit. Of some 83,000 tested, about 20% had one in any assay.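 Step 1: grow cells in 96-well plates. Step 2: add test compound at a single concentration. Step 3: incubate 48 h. Step 4: record percent growth.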 A number with no mark means an inactive call. Active and inactive are the calls of the source. How the source made its calls: active means growth percent below 10; inactive means the rest.

test system: MDA-MB-468 breast; test: NCI-60 one-dose screen, 48 h (100 = growth as untreated, 0 = no growth, -100 = all killed); details: 10 µM unless noted

With `COc1ccc(Cn2c(NCCN=C(N)N)nc(=O)n(Cc3ccc(F)cc3)c2=O)cc1` the growth was 56.7% and 33.4%.
`COc1cc2c(c(OC)c1OC)-c1ccc(N)c(=O)cc1[C@@H](NC(C)=O)CC2` was tested, and the growth was 0.226% (active).
For `C=C1C(=O)O[C@H]2[C@H]1CC/C(COC(=O)/C=C/C(=O)OC/C1=C/CC[C@@]3(C)O[C@H]3[C@H]3OC(=O)C(=C)[C@@H]3CC1)=C\CC[C@@]1(C)O[C@@H]21`, the growth was -5.97% (active).
In the case of `COc1cc(/C=C2\CN(C(=O)CCN3CCC(=NO)CC3)C/C(=C\c3cc(OC)c(OC)c(OC)c3)C2=O)cc(OC)c1OC`, the growth is reported as -41.2% (active).

Point of comparison: `COc1cc(NC(=O)c2cc(O)c(C/C=C(\C)CCC=C(C)C)c(O)c2)cc2c1O[C@]1(C)CC[C@@H](O)C(C)(C)[C@H]1C2`, growth 21.9%. Against it:
- O=c1[nH]c(CCl)nc2c1cnn2-c1ccccc1 — higher, 96.6%
- CN(C)c1ccc(CNCCO)cc1 — higher, 105%
- Cn1c(=O)c2c(nc(Br)n2CC(=O)Nc2ccc(F)cc2)n(C)c1=O — higher, 109%
- CC(C)C(=O)Nc1ncc(C(=O)NCCN(Cc2ccccc2)C(=O)c2ccc(S(=O)(=O)Nc3ccccc3)cc2)s1 — higher, 80.3%
- Cc1cc(-c2ccc(Cl)cc2)n(Cc2nnc(SCC(=O)Nc3ccc(S(N)(=O)=O)cc3)n2C2CCCCC2)n1 — higher, 117%
- O=S(=O)(NC1c2ccccc2Oc2ccccc21)c1ccccc1 — higher, 87.6%
- Nc1ccc2c(c1)C(=O)c1cc(Cl)c(Cl)cc1-2 — higher, 89.9%
- Cc1ccc(S(=O)(=O)N/N=C2\CCCc3ccccc32)cc1 — higher, 95.7%
- O=[N+]([O-])c1cccc(CN(Cc2cccc([N+](=O)[O-])c2O)c2ccccc2)c1O — higher, 108%
- COc1ccc(Nc2nn3c(C)cc(C)nc3c2C(=O)Nc2ccc(C)cc2)c(OC)c1 — higher, 91.6%
- CCCCCCNC(=O)Oc1ccc(/C(=C(\C)c2ccccc2)c2ccc(OCCN3CCCCC3)cc2)cc1 — higher, 64.2%
- Cc1ccc(-c2nn(-c3ccccc3)cc2/C=C/C(=O)c2ccc(NC(=O)CCCCCCC(=O)NO)cc2)cc1 — higher, 70.9%
- CCOC(=O)c1ccc2c(c1)nc(-c1ccc(OCc3ccccc3)c(OC)c1)n2-c1cc(C(C)(C)C)[nH]n1 — higher, 77%
- COc1ccc(C/C(=C(\C)c2ccc(OCCN3CCCC3)cc2)c2ccc(OCCN3CCCC3)cc2)cc1 — higher, 33.2%
- Nc1ccn(C2O[C@H](CO)[C@@H](O)[C@@H]2O)c(=O)n1 (stereo not given in full) — higher, 78.3%
- O=C(CN1C(=O)CSC1=O)Nc1ccc(C(=O)/C=C/c2cc3ccccc3nc2Cl)cc1 — higher, 48.7%
- CC(=O)O[C@H]1CC2CCC3C(CC[C@@]4(C)C3C[C@H]([N+]3(C)CCCCC3)[C@@H]4OC(C)=O)[C@@]2(C)C[C@@H]1N1CCCCC1 (stereo not given in full) — higher, 106%
- COc1ccc(-c2nnc(COc3ccc(NC(=O)Nc4cccc(C(F)(F)F)c4)cc3F)o2)cc1 — higher, 46.1%
- Oc1c(Cl)cc(Oc2cc(Cl)c(O)c(CN3CCOCC3)c2)cc1CN1CCOCC1 — higher, 84%
- COc1cc(F)c(-c2nc3c(C)cccc3n2Cc2c(F)cccc2F)c(F)c1 — higher, 65.5%
